# Screening results from PubChem.
# LMNA splice mod: modulators of lamin A splicing; HeLa LMNA splicing GFP/RFP minigene ratio, 48 h; Potency, µM (highest dose often 46.1 µM), without a hit: at the top dose ratio change, negative = inhibition, most hits filed as inhibitors; 0.01% of 200,000 active; AID 1487; active = well fitted inhibition curve with a large enough effect in the signal ratio, with a control signal flat, not every such curve was filed as active; inconclusive = small, poorly fitted or top-dose-only effect, or effect the other way, or a change in a side signal; the % refers to the signal ratio; also: potency is read from the fitted curve at half-maximal effect
#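 Read-out is the ratio of GFP to DsRed2 object intensity, acquired by 488 nm laser-scanning cytometry on HeLa lamin A-EGFP minigene reporter cells. Compound incubation 48 hrs at 37 °C in Opti-MEM with 2% FBS; DMSO 0.5% final.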
# HPGD inh: blocks human HPGD enzyme activity | 4.3% of 150,000 active | Potency, µM, for the others: at the highest dose activity change, negative = inhibition, usual class: inhibitors | purified HPGD, NADH fluorescence kinetic, PGE2 substrate | P15428; also: potency is read from the fitted curve at half-maximal effect
# Target sequence (P15428 whole entry, looked up): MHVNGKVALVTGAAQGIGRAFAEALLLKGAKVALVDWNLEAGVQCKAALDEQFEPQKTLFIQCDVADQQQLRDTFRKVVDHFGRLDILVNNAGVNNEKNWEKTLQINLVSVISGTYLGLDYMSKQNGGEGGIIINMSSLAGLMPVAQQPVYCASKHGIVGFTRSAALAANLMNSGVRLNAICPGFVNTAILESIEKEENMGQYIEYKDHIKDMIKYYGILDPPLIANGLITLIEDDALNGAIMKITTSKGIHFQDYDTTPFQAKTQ
#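 NADH formation kinetics: reaction with 30 uM PGE2 and 1 mM NAD+ (final), 20 nM enzyme, Tris-HCl pH 8 with Tween 20, after 15 min compound preincubation at room temperature. Fluorescence change, last versus first of five reads.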
# PNC assembly inh: blocks assembly of the perinucleolar compartment. PC3M PTB-GFP, PNC prevalence imaging, 16 h; active compounds read low. activity change (PNC), negative = inhibition, % at 10 µM. 3.1% of 140,000 active;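 active = readout at or below -70, meaning at least 70% loss of cells showing the perinucleolar compartment, a nuclear body marking cancer cells; inconclusive = readout between -30 and a set limit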;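 also: plate controls were DMSO wells for no effect and camptothecin positive control wells for full effect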
#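 PC3M cells stably expressing PTB-GFP, 750–1000 cells/well, treated 16 h at 37 °C with compound (23 nl of library stock), in duplicate. After paraformaldehyde fixation and Hoechst stain, imaged at 20x; PNC prevalence scored by image analysis.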
# ALDH1A1 block: blocks purified human ALDH1A1 activity | 7.3% of 220,000 active | Potency, µM (top dose mostly 75.3 µM), for inactives: at the highest dose activity, negative = inhibition, usual class: inhibitors | Purified ALDH1A1, NADH fluorescence, propionaldehyde substrate | P00352;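 also: potency is read from the fitted curve at half-maximal effect; plate controls were no enzyme wells and a reference inhibitor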
# Target sequence (P00352 whole entry, looked up): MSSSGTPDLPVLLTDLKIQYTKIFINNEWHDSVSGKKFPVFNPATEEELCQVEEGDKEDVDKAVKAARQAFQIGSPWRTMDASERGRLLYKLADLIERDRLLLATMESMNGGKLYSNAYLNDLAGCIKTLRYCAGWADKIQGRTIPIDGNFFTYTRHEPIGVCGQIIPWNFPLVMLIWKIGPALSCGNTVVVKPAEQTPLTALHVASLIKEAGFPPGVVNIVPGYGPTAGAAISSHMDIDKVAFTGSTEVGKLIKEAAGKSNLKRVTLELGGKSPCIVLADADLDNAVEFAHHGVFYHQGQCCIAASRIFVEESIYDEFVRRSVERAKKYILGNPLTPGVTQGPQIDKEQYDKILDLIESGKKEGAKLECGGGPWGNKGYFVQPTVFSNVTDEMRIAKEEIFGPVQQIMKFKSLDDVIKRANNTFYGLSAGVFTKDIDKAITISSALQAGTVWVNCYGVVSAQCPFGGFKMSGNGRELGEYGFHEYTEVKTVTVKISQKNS
# Luc counter: counter-screen: inhibitors of Kinase-Glo firefly luciferase. Kinase-Glo luciferase, ATP luminescence, 8 min. 0.28% of 200,000 active. Potency, µM (doses to about 38.3 µM), for inactives: at the top dose activity change, negative = inhibition, most hits filed as inhibitors. Q27757; active = well fitted inhibition curve with a large enough effect; inconclusive = small, poorly fitted or top-dose-only effect; also: potency is read from the fitted curve at half-maximal effect; nearly all actives have a fitted effect of over 60% in size
#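 Kinase-Glo luciferase light output from ATP and luciferin was measured with 10 uM ATP, within the enzyme's linear range. Buffer: 50 mM imidazole pH 7.2, 50 mM KCl, 7 mM MgCl2, 0.01% Tween 20, 0.05% BSA; luminescence read after 8 min at ambient temperature.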
# * = called active by the depositor; ? = inconclusive; / = no result shown; ! = not active in a repeat; [ ] = remark or other dose. Compounds with a hit are over-represented: about 10% of the library has one in this group of screens. Unless noted, calls follow the shape of the dose curve; as a rule, active = well fitted inhibition curve with a large enough effect (not every such curve was filed as active); inconclusive = small, poorly fitted or top-dose-only effect, or another doubt; inactive = no such curve, though single readings can be large or run the other way. Unless noted, % is scaled to controls: 0 for no effect and ±100 for the full control effect.
SMILES,LMNA splice mod,HPGD inh,PNC assembly inh,ALDH1A1 block,Luc counter
Cc1cccc(N=Cc2c(O)n(-c3ccccc3C)c(=O)[nH]c2=O)c1,0.0%,?,4.4,25.1µM*,-5.1%
FC(F)(F)c1ccc(Cl)cc1,/,-3.0%,/,0.2%,/
O=Cc1cn(Cc2ccc(F)cc2)c2ccccc12,16.7%[46 µM],/,/,0.126µM*,-4.0%
COc1ccc(/C=C2\C(=O)NC(=O)N(CCC3=CCCCC3)C2=O)c(OC)c1,-9.0%,20µM*,-12.1,0.316µM*,-3.2%
c1nc[nH]n1,/,0.9%,/,1.2%,/
ClP(Cl)(Cl)(Cl)Cl,/,-21.3%,/,/,/
CCN1C[C@]2(C)CC[C@H](O)[C@@]34[C@@H]5C[C@@H]6[C@@H](OC)C[C@@](O)(C5[C@H]6O)[C@@H](C[C@@H]23)[C@@H]14,?,-8.7%,/,8.6%,-2.2%
CC(=NCCN1CCOCC1)c1c(O)n(C2CCCCC2)c(=O)[nH]c1=O,?,0.3%,24.4,14.1µM*,5.7%
N#CC(C#N)=Cc1ccc(-c2ccccc2)o1,?,-14.1%,43.3,?,1.0%
O=c1ccc2cc(O[C@H]3OC(CO)C(O)C(O)C3O)c(O)cc2o1 (stereo partly drawn),/,?,/,?,-11.8%
CCOC(=O)CN(C#N)c1nc(N(C)C)nc(N(C)C)n1,/,/,/,10µM*,3.1%
CN(C)c1ccc(N=Nc2ccccc2)cc1,/,-10.6%,/,?,/
O=C(C[N+]12CCC(CC1)C(CO)C2)c1ccc([N+](=O)[O-])cc1 (stereo not drawn),?,/,/,-11.4%,10.0%
CN1C(=O)C(=Cc2ccc(N3CCCCCC3)o2)C(=O)N(C)C1=S,7.6%,-14.7%,4.0,?,-13.1%
CN1C(=O)N(C)C(=O)C2(Cc3ccccc3N3CCOCC32)C1=O (stereo not drawn),-18.4%,-12.3%,-28.7,20µM*,-2.1%
Cn1c(=O)cc(OCC(=O)N2CCC3(CC2)OCCO3)c2ccccc21,-7.9%,-3.8%,-95.0*,7.4%,-1.6%
Cc1c(C=O)c2ccccc2n1Cc1ccc(F)cc1,?,/,/,0.6%,-0.3%
CC1(C)Cc2c(sc3c2C(=O)NC(c2cccnc2)N3)CO1 (stereo not drawn),16.8%,?,-101.5*,?,0.7%
O=C(O)C1Sc2[nH]c(=O)sc2C2c3cc(Cl)ccc3OC(=O)C12 (stereo not drawn),0.1%,?,-5.8,12.6µM*,-1.3%
ClCc1ccccc1,/,-5.5%,/,-2.5%,/
CC(C)(O)C1C2OC(=O)C1[C@]1(O)CC3O[C@@]34C(=O)OC2[C@@]14C (stereo partly drawn),/,-8.8%,/,10.6%,-3.8%
C=CC(N)=O,/,-3.1%,/,24.8%,/
Oc1c(Cl)c(Cl)c(Cl)c(Cl)c1Cl (tested in a mixture with another compound),/,/,/,3.7%[13.5 µM],-2.9%[7.66 µM]
Cc1ccc(-n2c(O)c(/C=C3/C(c4ccccc4)=Nc4ccccc43)c(=O)[nH]c2=O)cc1,?,/,42.5,25.1µM*,/
CN(C)c1ccc(N)cc1,/,-6.7%,/,14.1µM*,/
SMILES,LMNA splice mod,HPGD inh,PNC assembly inh,ALDH1A1 block,Luc counter
CC(C)c1nccn1Cc1ccc(Cl)cc1Cl,/,-0.6%,/,13.5%[13.5 µM],-5.3%[7.66 µM]
CCOC(=O)C(NC(C)=O)C(OC(C)=O)c1cccc(N(CCCl)CCCl)c1 (stereo not drawn),?,-0.3%,-118.9*,5.6%,3.7%
COc1ccccc1OCC#CCN1CCCCCC1,/,/,/,28.2µM*,1.6%
Cc1csc(NC(=O)C2CCCN(S(=O)(=O)c3ccc4c(c3)oc(=O)n4C)C2)n1 (stereo not drawn),?,8.91µM*,-10.2,-14.7%,1.5%
CN1C(=O)C(Cc2c[nH]c3ccccc23)C(=O)N(C)C1=O,-19.6%,?,-19.2,14.1µM*,-1.0%
CCCC1C(C#N)=C(N)Oc2c1c(=O)oc1ccccc21 (stereo not drawn),-12.5%,-4.7%,-97.8*,3.3%,2.9%
COc1ccc(OC)c(-n2c(O)c(C=Nc3c(C)n(C)n(-c4ccccc4)c3=O)c(=O)[nH]c2=O)c1,-4.2%,-6.1%,-24.3,-3.2%,-7.2%
Cc1ccc(N2C(=O)NC(=O)/C(=C/C=C/c3ccco3)C2=O)cc1,?,7.08µM*,?,?,-0.3%
O=C(OC1Cc2c(O)cc(O)cc2OC1c1cc(O)c(O)c(O)c1)c1cc(O)c(O)c(O)c1 (stereo not drawn),-17.8%,14.1µM*,/,?,-3.1%
O=C1/C(=C/c2cccnc2)SC(=NCc2ccccc2)N1Cc1ccccc1,?,/,/,0.562µM*,-1.8%
Clc1ccc(CNC2CN3CCC2CC3)cc1 (stereo not drawn),4.8%,0.6%,-80.2*,10.0%,-1.6%
CC1=NN(c2ccccc2)C(=O)C1/C=C1\C(=O)NC(=O)N(c2cc(C)cc(C)c2)C1=O (stereo not drawn),-8.3%,-27.6%,-15.2,?,-5.2%
CN(C)C(=O)Oc1ccc(OCc2nc3ccccc3[nH]2)cc1,?,-0.5%,?,5.9%,11.2µM*
C=C1CC[C@H](O)C/C1=C/C=C1\CCC[C@]2(C)[C@@H]([C@H](C)CCCC(C)C)CC[C@@H]12,/,?,/,?,0.6%[39.9 µM]
O=C1NC(=O)C(=Cc2ccc(SC3CCCCC3)o2)C(=O)N1,/,/,/,25.1µM*,-4.2%
Cc1nn(-c2ccccc2)c2c1C(c1ccc3c(c1)OCO3)SCC(=O)N2 (stereo not drawn),-1.5%,8.91µM*,17.8,-15.7%,-3.6%
O=c1[nH]c(=O)n(Cc2ccccc2)c(O)c1C=Nc1ccc(CN2CCOCC2)cc1,11.6%,/,27.4,14.1µM*,/
CCSC(=O)Cl,/,-9.1%,/,?,/
COC1=C(C)C(=O)c2c(c(COC(N)=O)c3n2C[C@@H]2[C@@H]3N2C)C1=O (stereo partly drawn),/,-3.7%,/,-3.8%[13.5 µM],-4.4%[7.66 µM]
Cc1cc(C=C2C(=O)NC(=S)NC2=O)c(C)n1-c1ccc2c(c1)OCO2,?,8.91µM*,?,2.82µM*,?
O=C(CNC(=O)c1cccs1)OCC(=O)c1ccc([N+](=O)[O-])cc1,/,/,/,0.316µM*,-2.9%
CCCCC/C=C\C/C=C\C/C=C\C/C=C\CCCC(=O)NC1CC1,/,?,/,?,-4.2%[39.9 µM]
C[C@H](CCC(=O)O)C[C@H](C)C[C@H](C)C(=O)/C=C(\O)[C@H](C)C[C@H](C)C/C=C/[C@@H](C)[C@@H](O)[C@@H](C)[C@@H](O)C[C@@H]1CC[C@@](C)([C@H]2CC[C@@](C)([C@@H](C)O)O2)O1,/,-11.3%,/,2.7%,-2.1%[39.9 µM]
CN[C@@H](Cc1c[nH]c2ccccc12)C(=O)O,/,-12.0%,/,-5.2%,0.2%
CC(CCC(=O)O)C1CCC2C3CC[C@@H]4CCCC[C@@]4(C)C3CC[C@@]12C (stereo partly drawn),?,-7.5%,/,-0.6%,1.1%
SMILES,LMNA splice mod,HPGD inh,PNC assembly inh,ALDH1A1 block,Luc counter
CCS(=O)(=O)N1N=C(c2cccc(NS(C)(=O)=O)c2)CC1c1ccccc1 (stereo not drawn),?,/,/,12.6µM*,-0.4%
CCCCn1c(O)c(C(C)=NCCN2CCOCC2)c(=O)[nH]c1=O,-1.9%,-3.7%,-27.6,-13.7%,-3.3%
O=C1NC(c2cccnc2)Nc2sc3c(c21)CCCC3 (stereo not drawn),-7.7%,-26.1%,-100.0*,?,-0.8%
CC1CCCN(C(=O)c2ccc(N3CC4CC(C3)c3cccc(=O)n3C4)c([N+](=O)[O-])c2)C1 (stereo not drawn),-14.9%,17.8µM*,-116.4*,7.94µM*,-1.7%
O=C1NC(=O)C(=Cc2csc3ccccc23)C(=O)N1,/,/,/,10µM*,/
O=c1cc(-c2ccc(O)c(O)c2)oc2cc(O)cc(O)c12,?,11.2µM*!,/,20µM*,2.5%
COC(C)(C)C,/,-2.5%,/,17.8µM*,/
O=[N+]([O-])c1cc2c(cc1CNCCc1ccc3c(c1)OCO3)OCO2,-9.7%,-3.2%,-5.2,28.2µM*,-0.5%
